# In PubChem BioAssay (NCI):
# The panel holds about 83,000 compounds, 20% with a hit somewhere; the sample as a whole holds those more often.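 Values shown are percent growth following 48 h exposure of cells in 96-well plates to a single concentration of compound; below 10 was considered active.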 A number with no mark means an inactive call. Calls of active or inactive are those of the source.
# Tested on: HL-60(TB) leukemia
# Assay: NCI-60 one-dose screen, 48 h (100 = growth as untreated, 0 = no growth, -100 = all killed)
# Settings: 10 µM unless noted
row,Compound,growth
1,COc1ccc(-c2ccc(-c3ccc(C(=N)N)cn3)s2)cc1,-37.1% (active)
2,COc1cnc2c(c1)C(=O)c1c-2n(CCCN2CCOCC2)c(=O)c2cc(F)ccc12,-10.2% (active)
3,COc1ccc(CN2c3ccccc3Sc3ccccc32)c(C(F)(F)F)c1,23.7%
